Screening results as filed in PubChem BioAssay.
HEK293 cAMP ctrl: raises cAMP in parental HEK293 cells, TSHR agonist counter-screen. parental HEK293 CNG cAMP sensor, membrane potential fluorescence. Potency, µM (doses to about 57.1 µM), usual class: activators. 73,000 tested, 2.5% active. AID 938; active means well fitted activation curve with a large enough effect; inconclusive means small, poorly fitted or top-dose-only effect; inactive means no such curve, though single readings can be large or run the other way; further: nearly all actives have a fitted effect of over 55% in size
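Parental HEK 293 cells stably expressing a cAMP-gated CNG channel were loaded with membrane potential dye containing 100 uM RO 20-1724 for 60 min. Compound added for 30 min; depolarization read as fluorescence intensity at 590 nm.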
Hsp90 Hop PPI: changes Hsp90-Hop TPR2A binding signal, up or down | Potency, µM (doses to about 57 µM) | 71,000 tested, 0.44% active | AlphaScreen TPR2A-His6 binding biotin-Hsp90 C-terminal peptide; active means well fitted curve in either direction with a large enough effect; inconclusive means small, poorly fitted or top-dose-only effect, or another doubt
TSHR agonist: TSH receptor (human) agonism; Potency, µM (highest dose often 57.1 µM), most hits filed as activators; HEK293-CNG-TSHR cells (CNG channel as cAMP sensor), membrane potential dye, cAMP; 73,000 tested, 0.48% active; AID 926; active means well fitted activation curve with a large enough effect in the main read-out, with a control signal flat, not every such curve was filed as active; inconclusive means small, poorly fitted or top-dose-only effect, or a change in a side signal; inactive means no such curve, though single readings can be large or run the other way; reference of the percent scale not stated here;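 further: the control signal comes from parental cells without the receptor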
Target sequence (P16473 whole entry, looked up): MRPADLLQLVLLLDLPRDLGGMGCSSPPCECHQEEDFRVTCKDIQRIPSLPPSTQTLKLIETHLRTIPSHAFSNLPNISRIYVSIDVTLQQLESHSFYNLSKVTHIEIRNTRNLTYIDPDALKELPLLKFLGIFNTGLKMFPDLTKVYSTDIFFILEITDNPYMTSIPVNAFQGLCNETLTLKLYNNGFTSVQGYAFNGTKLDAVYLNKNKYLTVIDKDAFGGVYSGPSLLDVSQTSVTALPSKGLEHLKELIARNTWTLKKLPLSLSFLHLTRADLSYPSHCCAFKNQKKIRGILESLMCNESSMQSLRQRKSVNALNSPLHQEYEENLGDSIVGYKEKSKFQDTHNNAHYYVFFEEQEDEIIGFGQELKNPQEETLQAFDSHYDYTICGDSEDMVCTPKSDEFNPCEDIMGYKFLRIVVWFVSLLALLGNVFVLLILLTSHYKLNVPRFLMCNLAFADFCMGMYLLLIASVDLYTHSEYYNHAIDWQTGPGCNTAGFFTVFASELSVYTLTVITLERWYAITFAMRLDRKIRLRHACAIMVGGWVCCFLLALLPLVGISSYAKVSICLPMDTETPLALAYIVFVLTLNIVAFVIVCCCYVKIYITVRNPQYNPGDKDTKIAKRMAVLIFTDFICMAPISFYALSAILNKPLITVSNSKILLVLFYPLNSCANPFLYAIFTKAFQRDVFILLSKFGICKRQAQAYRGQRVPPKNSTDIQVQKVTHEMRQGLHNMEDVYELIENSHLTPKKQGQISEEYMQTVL
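HEK 293 cells stably expressing TSHR and a cAMP-gated CNG channel; parental CNG-only cells as counterscreen. Cells preloaded 60 min with membrane potential dye plus 100 uM RO 20-1724, then compound 30 min; fluorescence read at 590 nm.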
CRE Fsk mod: CRE-bla signaling modulation under forskolin stimulation; CHO CRE-bla reporter (cAMP response element driving beta-lactamase), forskolin EC10, beta-lactamase ratio; Potency, µM (series often up to 38.2 µM), hits mostly activators; 71,000 tested, 2.5% active; AID 662; active means well fitted activation curve with a large enough effect in the signal ratio, with a control signal flat, not every such curve was filed as active; inconclusive means small, poorly fitted or top-dose-only effect, or effect the other way, or a change in a side signal; the % refers to the signal ratio
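qHTS titration format; CRE-bla CHO reporter; stimulus EC10 NKH 477, a water-soluble forskolin. Read: CCF4 460/530 nm ratio. Potency expressed as AC50 for activators or inhibitors.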
IkB signaling: suppresses IkB signaling in ABC-DLBCL reporter cells; ABC-DLBCL IkBa-CBG/CBR dual luciferase ratio, 4 h; response scale: scaled: untreated 0%, proteasome inhibitor 100%; Potency, µM (titrated, usually from 57.1 µM); 110,000 tested, 0.04% active; active means well fitted curve in the direction sought with a large enough effect in the signal ratio, not every such curve was filed as active; inconclusive means small, poorly fitted or top-dose-only effect, or a change in a side signal; the % refers to the signal ratio;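 further: the direction sought is a rising ratio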
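Luminescence ratio of IκBα-fused green versus native red beetle luciferase in OCI-Ly3 cells, 4 h post-doxycycline with compound; red signal alone, scaled from basal (0%) to zero light (-100%), flagged nonspecific or cytotoxic effects.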
Each line names hits and unclear results; the compound was inactive in the other large screens. In the library only some 3.5% were active in any assay of this set; here they are far more common.

Cc1ccnc(N2CCC(C(=O)Nc3cccc(C(F)(F)F)c3)CC2)n1	HEK293 cAMP ctrl 20µM, TSHR agonist inconclusive
COc1ccc(-n2ccnc2SCC(=O)Nc2cccc(OC)c2)cc1	none (no result: HEK293 cAMP ctrl, Hsp90 Hop PPI, TSHR agonist, CRE Fsk mod)
C=CCn1c(C)cc(C(=O)CSc2nc3ccccc3o2)c1C	HEK293 cAMP ctrl 25.1µM, TSHR agonist inconclusive, IkB signaling inconclusive
Cc1cc(C(=O)COC(=O)c2n[nH]c3ccccc23)c(C)n1C	IkB signaling inconclusive
COc1ccc(OC)c(C(=O)COC(=O)c2ccccc2O)c1	HEK293 cAMP ctrl 25.1µM, Hsp90 Hop PPI inconclusive, TSHR agonist inconclusive
C=C(CO)[C@H]1Cc2c(ccc3c2O[C@H]2COc4cc(OC)c(OC)cc4[C@@H]2C3=O)O1	CRE Fsk mod inconclusive
COc1ccccc1NC(=O)c1c(NC(=O)c2ccco2)sc2c1CCC2	CRE Fsk mod inconclusive
CCCCOn1c(C)c(C(=O)OCC)c2c3no[n+]([O-])c3ccc21	CRE Fsk mod inconclusive
CCOC(=O)c1oc2ccccc2c1CSc1nnc(-c2ccco2)o1	HEK293 cAMP ctrl inconclusive, TSHR agonist inconclusive, CRE Fsk mod inconclusive
COc1ccc(-c2nc3sc(CCNS(=O)(=O)c4ccccc4)c(C)n3n2)cc1	none (no result: HEK293 cAMP ctrl, Hsp90 Hop PPI, TSHR agonist, CRE Fsk mod)
COc1ncc2nc(-c3ccc(Cl)cc3)c(=O)n(C[C@H]3CCCO3)c2n1	HEK293 cAMP ctrl inconclusive, TSHR agonist inconclusive, CRE Fsk mod inconclusive
COc1ccc(CCNc2ncnc3c2oc2ccccc23)cc1OC	HEK293 cAMP ctrl 12.6µM, TSHR agonist inconclusive, CRE Fsk mod inconclusive, IkB signaling inconclusive
COc1cccc(NC(=O)c2cccc3c(=O)c4c([nH]c23)CCCC4)c1	none (no result: HEK293 cAMP ctrl, Hsp90 Hop PPI, TSHR agonist, CRE Fsk mod)
O=c1cc(-c2ccc(O)c(O)c2)oc2cc(O[C@@H]3O[C@@H](CO)[C@@H](O)[C@@H](O)[C@H]3O)cc(O)c12	none
Cc1cc(S(=O)(=O)Nc2ccccc2C(=O)O)ccc1F	none (no result: Hsp90 Hop PPI, CRE Fsk mod, IkB signaling)
COc1ccc(N2CCN(C(=O)NCc3noc4ccccc34)CC2)cc1	none (no result: HEK293 cAMP ctrl, Hsp90 Hop PPI, TSHR agonist, CRE Fsk mod)
Cc1cc2ccccc2n1CCNC(=O)C(C)C	CRE Fsk mod 12.6µM
O=c1c(-c2cc(F)cc(F)c2)nc2cnc(Nc3ccccc3)nc2n1C[C@H]1CCCO1	CRE Fsk mod inconclusive
C#CCCCC(=S)Nc1ccccc1	Hsp90 Hop PPI inconclusive (no result: IkB signaling)
COc1ccc(-c2cc(C(F)(F)F)nc(N3CCN(c4ccccc4)CC3)n2)cc1OC	none
Cc1ccc(N=Nc2c(O)c(S(=O)(=O)O)cc3cc(S(=O)(=O)O)ccc23)c(C)c1	none
O=C(O)/C=C\C(=O)Nc1ccc2c(c1)-c1ccccc1C2	none
COc1ccc(S(=O)(=O)Nc2ccc(C)cc2)cc1OC	CRE Fsk mod inconclusive
Cn1c(C(=O)N(Cc2ccccc2)Cc2ccccn2)cc2sccc21	HEK293 cAMP ctrl 15.8µM, TSHR agonist inconclusive, IkB signaling inconclusive
COc1ccc(CCCc2nnc(SCC(=O)Nc3ncc(C)s3)o2)cc1	Hsp90 Hop PPI inconclusive, CRE Fsk mod 10µM (no result: TSHR agonist)
N=C(N)SCCON1C(=O)c2ccccc2C1=O	IkB signaling inconclusive
CCn1c(C(=O)NCc2ccccn2)cc2sccc21	none (no result: Hsp90 Hop PPI, CRE Fsk mod, IkB signaling)
CCOC(=O)CSc1nc(NCc2ccco2)c2ccccc2n1	none
COC(=O)CSc1nc2ccccc2o1	CRE Fsk mod inconclusive
CCCCn1c(CN(C)Cc2ccccc2)nc2c1c(=O)n(C)c(=O)n2C	HEK293 cAMP ctrl 15.8µM, TSHR agonist inconclusive, CRE Fsk mod inconclusive, IkB signaling inconclusive
COc1ccc(S(=O)(=O)c2ccc(OC)c(OC)c2)cc1OC	HEK293 cAMP ctrl inconclusive, TSHR agonist inconclusive, CRE Fsk mod 10µM
COc1cc2c(cc1OC)[C@@H]1C(=O)c3ccc4c(c3O[C@@H]1CO2)C=CC(C)(C)O4	HEK293 cAMP ctrl 20µM, Hsp90 Hop PPI inconclusive, TSHR agonist inconclusive, CRE Fsk mod inconclusive, IkB signaling inconclusive
COc1ccc2[nH]cc(CCNc3ncncc3-c3cccc(C#N)c3)c2c1	none
CCC(=O)N(Cc1cc2cc(OC)ccc2[nH]c1=O)c1ccc(C)cc1C	HEK293 cAMP ctrl 31.6µM, TSHR agonist inconclusive
COc1cccc2cc(-c3nnc(SCC(=O)Nc4cc(C(F)(F)F)ccc4Cl)n3N)oc12	HEK293 cAMP ctrl 25.1µM, TSHR agonist inconclusive
